Source: PubChem BioAssay (National Center for Advancing Translational Sciences (NCATS))
Compounds with a hit are over-represented: about 9.2% of the library has one in this group of screens.
ELG1 genotoxic = inducers of genotoxicity in HEK293T ELG1-luciferase cells | AID 504466 | hit rate 1.3% among 330,000 | HEK293T ELG1-luciferase reporter, luminescence, 16 h | Potency, µM (series often up to 46 µM), for inactives: at the top dose activity change, positive = activation, usual class: activators; note: % of control where 0% means no effect; nearly all actives have a fitted effect of over 60% in size
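Reporter readout depends on ELG1 protein level, which increases with genetic stress. After 16 hr compound exposure at 37 °C, luciferase activity was quantified using ONE-Glo.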
Rab9 promoter act = Rab9 promoter activation | hit rate 2.8% among 320,000 | Huh7 Rab9 promoter-luciferase reporter, luminescence, 24 h | Potency, µM (top dose mostly 9.22 µM), inactives show at the top dose activation, negative = inhibition, hits mostly activators | AID 485297; note: % of control where 0% means no effect; nearly all actives have a fitted effect of over 60% in size
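Quantitative HTS format; Huh7 Rab9-luciferase reporter cells (1500/well) receive compound 2 h post-plating, incubate 24 h at 37 °C, then get luciferase reagent for 10 min before luminescence reading.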
FLuc modulator = firefly luciferase modulation, counter-screen for miR-21 project | hit rate 6.9% among 360,000 | purified FLuc, Km substrates, luminescence inhibition | Potency, µM (titrated, usually from 57.5 µM), inactives show top-dose activity change, negative = inhibition, actives largely listed as inhibitors | P08659;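 note: plate controls were vehicle for no effect and reference inhibitor for full effect; nearly all actives have a fitted effect of over 55% in size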
Target sequence (P08659 whole entry, looked up): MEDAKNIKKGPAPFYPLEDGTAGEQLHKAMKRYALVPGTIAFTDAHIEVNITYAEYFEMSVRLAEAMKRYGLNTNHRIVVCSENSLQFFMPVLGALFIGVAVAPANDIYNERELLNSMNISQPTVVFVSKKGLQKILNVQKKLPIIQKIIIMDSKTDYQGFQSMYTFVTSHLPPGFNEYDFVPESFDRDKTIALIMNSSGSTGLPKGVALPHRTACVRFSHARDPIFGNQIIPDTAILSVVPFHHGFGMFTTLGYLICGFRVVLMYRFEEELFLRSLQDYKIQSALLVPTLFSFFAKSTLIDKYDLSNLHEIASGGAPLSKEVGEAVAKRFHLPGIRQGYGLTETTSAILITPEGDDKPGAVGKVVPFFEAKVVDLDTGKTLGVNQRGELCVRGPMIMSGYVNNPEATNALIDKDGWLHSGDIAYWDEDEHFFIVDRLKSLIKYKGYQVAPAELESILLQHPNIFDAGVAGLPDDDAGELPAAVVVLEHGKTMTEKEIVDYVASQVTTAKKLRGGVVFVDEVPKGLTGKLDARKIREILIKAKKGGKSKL
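Biochemical qHTS of compounds, final roughly 60 µM downward over six points, against 10 nM purified firefly luciferase using Km concentrations of substrates (10 uM D-luciferin, 10 uM ATP) in Tris acetate pH 7.5 buffer; luminescence output.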
ELG1 repair inh = blocks ELG1-dependent DNA repair in HEK293T cells. HEK293T ELG1-luciferase reporter, luminescence, 16 h; DNA damage induced by 5-fluorouridine. Potency, µM (highest dose often 46.1 µM), without a hit: top-dose activity change, negative = inhibition, hits mostly inhibitors. hit rate 2.3% among 330,000. AID 504467; note: % is set by controls: 0 for no effect and ±100 for the full control effect; nearly all actives have a fitted effect of over 55% in size
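In this reporter screen, reduction of luminescence relative to DMSO vehicle indicated activity. Compounds and 5-fluorouridine were added together to 2,000 cells per well, incubated for 16 hr at 37 °C, then developed with ONE-Glo.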
NPC1 promoter act = NPC1 promoter activation; Huh7 NPC1 promoter luciferase reporter, 24 h; Potency, µM (doses to about 9.22 µM), for the others: at the highest dose activation, most hits filed as activators; hit rate 2.4% among 320,000; AID 485313; note: % of control where 0% means no effect; nearly all actives have a fitted effect of over 60% in size
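NPC1 promoter–luciferase Huh7 cells; 24 h compound; luminescence.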
SMN2 splice up = increases expression of the SMN2 splice variant | HEK293 SMN2-luciferase splicing reporter, luminescence, 30-36 h | Potency, µM (doses to about 46.1 µM), without a hit: at the top dose activity change, positive = activation, most hits filed as activators | hit rate 2.8% among 210,000 | AID 1458; note: % of control where 0% means no effect; nearly all actives have a fitted effect of over 55% in size
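HEK293 cells carry an SMN2 minigene-luciferase reporter in which exon 7 inclusion puts luciferase in frame. Cells were seeded at 2000 cells/well, attached for 10-12 hours, then exposed to compounds for 30-36 hours at 37C before ONE-Glo luminescence.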
Active calls of the source: *; u = inconclusive; x = no result shown; [ ] = dose if it differs, or a comment. Calls come from the whole dose curve; as a rule, active = well fitted curve in the direction sought with a large enough effect; inconclusive = small, poorly fitted or top-dose-only effect, or another doubt; inactive = no such curve, though single readings can be large; an effect the other way counts as inactive or inconclusive. Potency is the fitted concentration of half-maximal effect.

SMILES | ELG1 genotoxic | Rab9 promoter act | FLuc modulator | ELG1 repair inh | NPC1 promoter act | SMN2 splice up
O=C1c2ccccc2C(=O)N1OCc1cccc(Cl)c1 | 3% | 4% | 19µM* | u | 0% | -20%
CC(=O)c1c(C)[nH]c(C(=O)OCc2ccccc2)c1C | 18µM* | u | 15µM* | u | u | u
CCS(=O)(=O)c1ccc(-c2csc(-c3ccc(Cl)cc3)n2)c(Cl)c1Cl | 18µM* | 2% | u | 18% | 0% | -6%
COC(=O)c1ccc(CN2CCC(n3nccc3NC(=O)C3CCCC3)CC2)cc1 | -1% | 5% | 2% | 0% | 0% | x
CCc1cccc(CC)c1NC(=O)c1c(C)oc2ccc(O)c(CN3CCN(C)CC3)c12 | x | x | 4% | x | x | -2%
Cc1cccc(C)c1OCC(=O)N1CCC(c2nc3ccccc3o2)CC1 | x | x | -2% | x | x | x
NCC1CCCCC1CC(=O)O (stereo not drawn) | x | x | x | x | x | 4%
O=C(N/N=C/c1cccnc1)c1sc2ccccc2c1Cl | 8% | 11% | 19µM* | -1% | 0% | x
O=C(c1ccncc1)N1CCc2ccccc2C1 | 1% | -2% | 0% | 23% | 1% | x
CCCOc1ccc(C(CC(=O)O)NC(=O)c2sc3ccccc3c2Cl)cc1 (stereo not drawn) | 2% | 20% | 15µM* | u | -1% | x
O=C(Cn1cnc2c(cnn2-c2ccccc2)c1=O)OCc1ccccc1 | 7% | 4µM* | 11µM* | u | 23% | 8%
Cc1cc(SCC(=O)NC2CCCC2)nc2ccccc12 | -3% | -4% | -1% | 10% | -4% | x
COc1ccc(S(=O)(=O)N2CCOC2CNC(=O)C(=O)NCCc2ccccc2)cc1 (stereo not drawn) | -2% | -7% | -5% | 21µM* | -1% | x
O=C(COC(=O)C12CC3CC(CC(O)(C3)C1)C2)Nc1cccc(Br)c1 | 2% | -2% | 13µM* | 19% | 1% | x
CC(N=C1NS(=O)(=O)c2ccccc21)C(=O)NCc1ccncc1 (stereo not drawn) | 2% | -2% | 4% | -2% | -2% | x
COc1ccc(CN2CCN(C(=O)Cn3nc(C(=O)O)c4ccccc4c3=O)CC2)cc1F | -4% | -2% | 1% | 0% | -5% | x
Cc1ccc(-c2cn(-c3ccccc3)c(SCC(=O)NC3CCS(=O)(=O)C3)n2)cc1C (stereo not drawn) | u | 2µM* | u | u | 3.2µM* | u
Cc1cc([N+](=O)[O-])cc(/C=N/n2c(C)nc3ccccc3c2=O)c1O | 1% | -1% | 3% | u | 1% | x
Cc1nc2scc(-c3ccccc3)c2c(=O)n1/N=C/c1ccco1 | -3% | 3% | 0% | 15µM* | 0% | -6%
CC(=O)c1ccc(NC(=O)C2=CC(c3ccc(C)cc3)=NS(=O)(=O)N2C)cc1 | x | x | -1% | x | x | x
c1cncc(-c2nc3c(ccc4ccccc43)[nH]2)c1 | 7% | u | 11µM* | u | u | 8%
COCCNc1oc(/C=C/c2ccccc2OC)nc1S(=O)(=O)c1ccccc1 | 0%[9.26 µM] | 6% | -2% | 10µM* | -14% | x
CC(Oc1ccc(Cl)cc1Cl)C(=O)OCn1nnc2ccccc2c1=O (stereo not drawn) | 1% | 1% | 0% | -5% | -4% | -6%
COc1cccc(N=Nc2c(N)[nH][nH]c2=O)c1 | u | 28% | 15µM* | u | 25% | 10µM*
CNC(=O)c1cc(C(=O)c2ccc(C(F)(F)F)cc2)c[nH]1 | u | 19% | u | u | 20% | x
SMILES | ELG1 genotoxic | Rab9 promoter act | FLuc modulator | ELG1 repair inh | NPC1 promoter act | SMN2 splice up
CCS(=O)(=O)N1CCCC(c2nc(-c3cccc(OC)c3)no2)C1 (stereo not drawn) | 15µM* | u | u | u | 29% | u
Nc1nc(N)nc(-c2ccc(Cl)cc2)n1 | u | u | 15µM* | u | u | 25%
COc1ccc2cc(-c3ccccc3F)ncc2c1 | u | u | 0.95µM* | u | 1.4µM* | x
CC1Oc2ccccc2C=C1/C=N/NC(=O)c1ccccc1 (stereo not drawn) | u | 2.5µM* | 6µM* | u | u | 14µM*
COc1cccc(NC(=O)c2cccnc2)c1 | 1% | 14% | 1% | u | -3% | u
CCC(=O)Nc1ccc(C(=O)CN2C(=O)NC3(CCOc4ccccc43)C2=O)cc1 (stereo not drawn) | 0% | 1% | 7% | u | -3% | x
CCCN(CCC)Cc1c(C(=O)N/N=C/CCc2ccccc2)nnn1-c1nonc1N | 0% | -1% | 5% | 0% | -7% | x
Cc1ccc(-c2c(C#N)c(N)n3c(nc4ccccc43)c2C#N)cc1 | -28% | -10% | 1% | 18µM* | 0% | -118%
CCOc1cccc(C2CC(=O)Nc3cc4c(cc32)OCCO4)c1 (stereo not drawn) | x | x | -3% | x | x | -36%
Cc1nn(C)cc1S(=O)(=O)NCc1ccc2c(c1)OCO2 | 0% | 2% | 3% | 14% | 0% | x
Cc1cccc(-c2nc3nc(C)cc(NC(C)c4ccccc4)n3n2)c1 (stereo not drawn) | x | x | 17µM* | x | x | x
O=C(COc1ccccc1)Nc1cc(Cl)ccc1Cl | 20% | 4% | u | u | 15% | x
Cc1cc(Cl)cc2c(N=Nc3ccccc3C(=O)O)c(O)[nH]c12 | 3% | u | 12µM* | u | u | x
Cc1ccc(S(=O)(=O)NCCNc2ccc(Br)c(C)c2)cc1 | 1% | x | x | u | x | x
O=C(Nc1ccc(F)c(Cl)c1)c1cc(S(=O)(=O)NCc2ccc3c(c2)OCO3)ccc1F | x | x | -7% | x | x | x
COc1cccc(Nc2nc(-c3cccc(N4C(=O)c5ccccc5C4=O)c3)cs2)c1 | 8% | 7% | 2.4µM* | 1% | 13% | 21%
CCCn1c(N)c(C(=O)CSc2nnc(Cc3ccccc3)o2)c(=O)n(C)c1=O | -9% | -14% | 1% | 5.8µM* | -14% | -108%
COc1ccc(CCNC(=O)C(=O)NCC2OCCN2S(=O)(=O)c2ccc3c(c2)OCCO3)cc1 (stereo not drawn) | -3% | 3% | -4% | u | 5% | x
CCC(=O)Nc1cccc(-c2ccc(N3CCC(C)CC3)nn2)c1 | 0.73µM* | 0.32µM* | 0.13µM* | u | 0.32µM* | x
O=C1CC(c2ccc(O)c(O)c2)Oc2cc(O)cc(O)c21 (stereo not drawn) | 0% | -11% | -13% | -5% | -12% | -18%
CCCCOc1ccc(CNC(=O)CCCN2C(=O)CSc3c2c(C)nn3-c2ccccc2)cc1 | x | x | -24% | x | x | x
COc1ccc(Cc2nnc(-c3ccc(F)cc3)o2)cc1OC | u | 1% | -1% | 7% | -1% | -45%
